Data published in the supplement of paper PMC6555819.

Key:
Assay in all cases: PBM binding z-score (relative to random genomic background probes); higher = stronger binding; sequences stand for … in GC…GCGATTGACAGCGTAGAATGAAGG
[1] = test system: FXR:RXRa (NR concentration 270 nM, RXRa partner concentration 90 nM)
How it was run: (§1)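 Ligand-free nuclear receptor dimers were bound for 1 h to custom Agilent 4×180K protein-binding microarrays. Detection used antibodies against each partner (one per run). Binding z-scores rest on regression-normalized fluorescence, with random background probes as the reference.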

[2] = test system: LXRa:RXRa (NR concentration 270 nM, RXRa partner concentration 90 nM)
How it was run: as §1

[3] = test system: LXRa homodimer (NR concentration 270 nM)
How it was run: as §1

[4] = test system: LXRb:RXRa (NR concentration 270 nM, RXRa partner concentration 90 nM)
How it was run: as §1

[5] = test system: LXRb homodimer (NR concentration 270 nM)
How it was run: as §1

[6] = test system: PPARa:RXRa (NR concentration 270 nM, RXRa partner concentration 90 nM)
How it was run: as §1

[7] = test system: PPARg:RXRa (NR concentration 180 nM, RXRa partner concentration 90 nM)
How it was run: as §1

[8] = test system: PPARg:RXRa 270nM:90nM, anti-RXR (NR concentration 270 nM, RXRa partner concentration 90 nM)
How it was run: as §1

[9] = test system: PPARg:RXRa 30nM:10nM, anti-RXR (NR concentration 30 nM, RXRa partner concentration 10 nM)
How it was run: as §1

[10] = test system: PPARg:RXRa 90nM:30nM, anti-RXR (NR concentration 90 nM, RXRa partner concentration 30 nM)
How it was run: as §1

[11] = test system: PPARg:RXRa DBDmut IVT, anti-RXR (DBD mutation: RXRa K156A/R161A, NR concentration 270 nM, RXRa partner concentration 90 nM)
How it was run: as §1

[12] = test system: PPARg:RXRa IVT, anti-PPARg (NR concentration 270 nM, RXRa partner concentration 90 nM)
How it was run: as §1

[13] = test system: PPARg DBDmut:RXRa IVT, anti-PPARg (DBD mutation: PPARg1 K132A/R137A, NR concentration 270 nM, RXRa partner concentration 90 nM)
How it was run: as §1

[14] = test system: PPARg DBDmut IVT, anti-PPARg (DBD mutation: PPARg1 K132A/R137A, NR concentration 270 nM)
How it was run: as §1

[15] = test system: PPARg homodimer (NR concentration 180 nM)
How it was run: as §1

[16] = test system: PXR:RXRa (NR concentration 270 nM, RXRa partner concentration 90 nM)
How it was run: as §1

[17] = test system: PXR homodimer (NR concentration 270 nM)
How it was run: as §1

[18] = test system: RARa:RXR (NR concentration 270 nM, RXRa partner concentration 90 nM)
How it was run: as §1

[19] = test system: RARa homodimer (NR concentration 270 nM)
How it was run: as §1

[20] = test system: RARb:RXRa (NR concentration 270 nM, RXRa partner concentration 90 nM)
How it was run: as §1

## CTCGAAAGGTCGTTCTCAGGTGAGTATACCAAAC
[1]
  PBM binding z-score: 5.6
[2]
  PBM binding z-score: 4.19
[3]
  PBM binding z-score: 1.08
[4]
  PBM binding z-score: 3.68
[5]
  PBM binding z-score: 1.37
[6]
  PBM binding z-score: 4.56
[7]
  PBM binding z-score: 1.99
[8]
  PBM binding z-score: 3.08
[9]
  PBM binding z-score: 0.949
[10]
  PBM binding z-score: 2.29
[11]
  PBM binding z-score: 0.679
[12]
  PBM binding z-score: 1.61
[13]
  PBM binding z-score: 0.926
[14]
  PBM binding z-score: 0.753
[15]
  PBM binding z-score: 2.11
[16]
  PBM binding z-score: 3.62
[17]
  PBM binding z-score: 0.471
[18]
  PBM binding z-score: 4.19
[19]
  PBM binding z-score: -0.0759
[20]
  PBM binding z-score: 3.71

## CCTTACCGGTCACTGACAGGTTATAGCATTTGGA
[1]
  PBM binding z-score: 1.09
[2]
  PBM binding z-score: 1.89
[3]
  PBM binding z-score: 1.73
[4]
  PBM binding z-score: 1.31
[5]
  PBM binding z-score: 0.619
[6]
  PBM binding z-score: 1.49
[7]
  PBM binding z-score: 0.664
[8]
  PBM binding z-score: 0.675
[9]
  PBM binding z-score: 0.114
[10]
  PBM binding z-score: 0.418
[11]
  PBM binding z-score: 0.892
[12]
  PBM binding z-score: 1.17
[13]
  PBM binding z-score: 0.534
[14]
  PBM binding z-score: 0.217
[15]
  PBM binding z-score: 2.23
[16]
  PBM binding z-score: 1.01
[17]
  PBM binding z-score: 0.467
[18]
  PBM binding z-score: 1.29
[19]
  PBM binding z-score: 1.61
[20]
  PBM binding z-score: 3.06

## GCTAGGAGGCCATTTGGGTCACTCAATGACGGGC
[1]
  PBM binding z-score: 0.677
[2]
  PBM binding z-score: 0.0368
[3]
  PBM binding z-score: -0.495
[4]
  PBM binding z-score: 0.118
[5]
  PBM binding z-score: -0.985
[6]
  PBM binding z-score: 1.73
[7]
  PBM binding z-score: 0.825
[8]
  PBM binding z-score: 0.402
[9]
  PBM binding z-score: -0.518
[10]
  PBM binding z-score: 0.187
[11]
  PBM binding z-score: 1.91
[12]
  PBM binding z-score: 2.38
[13]
  PBM binding z-score: -0.861
[14]
  PBM binding z-score: -0.88
[15]
  PBM binding z-score: 0.287
[16]
  PBM binding z-score: 1.21
[17]
  PBM binding z-score: 1.1
[18]
  PBM binding z-score: 1.04
[19]
  PBM binding z-score: -0.719
[20]
  PBM binding z-score: 1.95

## TCATATAGGTAAATGCTAGGTAAAAGTCCGATCT
[1]
  PBM binding z-score: 1.25
[2]
  PBM binding z-score: 1.02
[3]
  PBM binding z-score: 0.456
[4]
  PBM binding z-score: 0.888
[5]
  PBM binding z-score: 0.06
[6]
  PBM binding z-score: 1.36
[7]
  PBM binding z-score: 0.914
[8]
  PBM binding z-score: 2.29
[9]
  PBM binding z-score: 3.89
[10]
  PBM binding z-score: 2.93
[11]
  PBM binding z-score: 4.04
[12]
  PBM binding z-score: 2.3
[13]
  PBM binding z-score: 0.817
[14]
  PBM binding z-score: 0.766
[15]
  PBM binding z-score: 0.885
[16]
  PBM binding z-score: 0.727
[17]
  PBM binding z-score: 0.893
[18]
  PBM binding z-score: 0.814
[19]
  PBM binding z-score: 1.8
[20]
  PBM binding z-score: 0.393

## CAAACTAGCTCAAAGGTCAAAGTCGAGCCAACCA
[1]
  PBM binding z-score: 5.95
[2]
  PBM binding z-score: 5.85
[3]
  PBM binding z-score: 4.59
[4]
  PBM binding z-score: 5.66
[5]
  PBM binding z-score: 2.54
[6]
  PBM binding z-score: 6.14
[7]
  PBM binding z-score: 9.32
[8]
  PBM binding z-score: 8.51
[9]
  PBM binding z-score: 8.32
[10]
  PBM binding z-score: 9.43
[11]
  PBM binding z-score: 1.24
[12]
  PBM binding z-score: 4.54
[13]
  PBM binding z-score: 0.599
[14]
  PBM binding z-score: 0.63
[15]
  PBM binding z-score: 4.6
[16]
  PBM binding z-score: 5.37
[17]
  PBM binding z-score: 1.71
[18]
  PBM binding z-score: 6.39
[19]
  PBM binding z-score: 2.49
[20]
  PBM binding z-score: 4.76

## TTGCCAAGGTGAAGGTCGTTGATCCCTCTGTAGA
[1]
  PBM binding z-score: 2.38
[2]
  PBM binding z-score: 1.79
[3]
  PBM binding z-score: -0.705
[4]
  PBM binding z-score: 1.45
[5]
  PBM binding z-score: -1.15
[6]
  PBM binding z-score: 2.12
[7]
  PBM binding z-score: 0.85
[8]
  PBM binding z-score: 2.06
[9]
  PBM binding z-score: 0.251
[10]
  PBM binding z-score: 1.41
[11]
  PBM binding z-score: 1.25
[12]
  PBM binding z-score: 2.3
[13]
  PBM binding z-score: -1.04
[14]
  PBM binding z-score: -0.656
[15]
  PBM binding z-score: 0.119
[16]
  PBM binding z-score: 1.21
[17]
  PBM binding z-score: -0.362
[18]
  PBM binding z-score: 1.6
[19]
  PBM binding z-score: -0.87
[20]
  PBM binding z-score: 2.08

## GCATATAGGTAATACAAGGTGAAGGTCCGATTGT
[1]
  PBM binding z-score: 0.87
[2]
  PBM binding z-score: 1.46
[3]
  PBM binding z-score: 0.0259
[4]
  PBM binding z-score: 0.247
[5]
  PBM binding z-score: -0.268
[6]
  PBM binding z-score: 1.09
[7]
  PBM binding z-score: 1.25
[8]
  PBM binding z-score: 1.12
[9]
  PBM binding z-score: 0.453
[10]
  PBM binding z-score: 0.748
[11]
  PBM binding z-score: 4.57
[12]
  PBM binding z-score: 3.17
[13]
  PBM binding z-score: 0.671
[14]
  PBM binding z-score: 0.932
[15]
  PBM binding z-score: 0.421
[16]
  PBM binding z-score: 0.391
[17]
  PBM binding z-score: 0.248
[18]
  PBM binding z-score: 1.23
[19]
  PBM binding z-score: 0.491
[20]
  PBM binding z-score: 0.573
